# PubChem BioAssay (NCATS)
# Inconclusive results are not listed. Calls of active or inactive are those of the source. Calls come from the whole dose curve; as a rule, active = well fitted curve in the direction sought with a large enough effect; inconclusive = small, poorly fitted or top-dose-only effect, or another doubt; inactive = no such curve, though single readings can be large; an effect the other way counts as inactive or inconclusive.
# Legend:
# [1] = Quantitative High-Throughput drug screen in 47 multiple myeloma cell lines against the NCATS MIPE library collection: JJN3_DSMZ cell viability assay (AID 1918966; note: nearly all actives have a fitted effect of over 50% in size; note: potency is the fitted concentration of half-maximal effect)
# Outline: (§1)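 CellTiter-Glo ATP luminescence gave viability after 48 h compound treatment at 37C of 500 multiple myeloma cells per well. Normalisation used DMSO-only wells as 100% and media-only wells as 0% viability; primary qHTS of approved and investigational drugs.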
# [2] = Quantitative High-Throughput drug screen in 47 multiple myeloma cell lines against the NCATS MIPE library collection: H1112_PLB cell viability assay (AID 1918967; note: nearly all actives have a fitted effect of over 30% in size; note: potency is the fitted concentration of half-maximal effect)
# Outline: as §1
# [3] = Quantitative High-Throughput drug screen in 47 multiple myeloma cell lines against the NCATS MIPE library collection: KMS27_JCRB cell viability assay (AID 1918970); note: nearly all actives have a fitted effect of over 30% in size; note: potency is the fitted concentration of half-maximal effect
# Outline: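 Each line is seeded at 500 cells per well and treated with library compounds for 48 hours under 37 °C, 5% CO2. CellTiter-Glo is then added for 5 min at room temperature before median relative luminescence is recorded.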
# [4] = Quantitative High-Throughput drug screen in 47 multiple myeloma cell lines against the NCATS MIPE library collection: NCIH929_DSMZ cell viability assay (AID 1918978); note: nearly all actives have a fitted effect of over 35% in size; note: potency is the fitted concentration of half-maximal effect
# Outline: (§2)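 ATP-based CellTiter-Glo luminescence after 48 h drug exposure (37 °C, 5% CO2) of 500 myeloma cells per well. DMSO-only wells set 100% viability, media-only wells 0%; MIPE 4.0 library added by pin tool.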
# [5] = Quantitative High-Throughput drug screen in 47 multiple myeloma cell lines against the NCATS MIPE library collection: MM1S_ATCC cell viability assay (AID 1918980); note: potency is the fitted concentration of half-maximal effect; nearly all actives have a fitted effect of over 45% in size
# Outline: as §2
# [6] = Quantitative High-Throughput drug screen in 47 multiple myeloma cell lines against the NCATS MIPE library collection: MM1R_ATCC cell viability assay (AID 1918981); note: nearly all actives have a fitted effect of over 35% in size; note: potency is the fitted concentration of half-maximal effect
# Outline: as §2
# [7] = Quantitative High-Throughput drug screen in 47 multiple myeloma cell lines against the NCATS MIPE library collection: LP1_DSMZ cell viability assay (AID 1918982); note: nearly all actives have a fitted effect of over 35% in size; note: potency is the fitted concentration of half-maximal effect
# Outline: as §2
# [8] = Quantitative High-Throughput drug screen in 47 multiple myeloma cell lines against the NCATS MIPE library collection: KMS28PE_JCRB cell viability assay (AID 1918983); note: nearly all actives have a fitted effect of over 35% in size; note: potency is the fitted concentration of half-maximal effect
# Outline: as §2
# [9] = Quantitative High-Throughput drug screen in 47 multiple myeloma cell lines against the NCATS MIPE library collection: L363_DSMZ cell viability assay (AID 1918984); note: nearly all actives have a fitted effect of over 40% in size; note: potency is the fitted concentration of half-maximal effect
# Outline: as §2
# [10] = Quantitative High-Throughput drug screen in 47 multiple myeloma cell lines against the NCATS MIPE library collection: OCIMY7_PLB cell viability assay (AID 1918987); note: potency is the fitted concentration of half-maximal effect; nearly all actives have a fitted effect of over 65% in size
# Outline: as §2
# [11] = Quantitative High-Throughput drug screen in 47 multiple myeloma cell lines against the NCATS MIPE library collection: Karpas25_ECACC cell viability assay (AID 1918968; note: nearly all actives have a fitted effect of over 35% in size; note: potency is the fitted concentration of half-maximal effect)
# Outline: as §1
# [12] = Quantitative High-Throughput drug screen in 47 multiple myeloma cell lines against the NCATS MIPE library collection: KMS12BM_JCRB cell viability assay (AID 1918971); note: nearly all actives have a fitted effect of over 35% in size; note: potency is the fitted concentration of half-maximal effect
# Outline: (§3)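 Myeloma cells (500 per well) were exposed to MIPE 4.0 compounds by pin transfer and incubated 48 hours at 37C, 5% CO2. Viability was read as ATP by CellTiter-Glo luminescence, normalised to DMSO (100%) and media-only (0%) wells.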
# [13] = Quantitative High-Throughput drug screen in 47 multiple myeloma cell lines against the NCATS MIPE library collection: KMS12PE_JCRB cell viability assay (AID 1918972); note: nearly all actives have a fitted effect of over 30% in size; note: potency is the fitted concentration of half-maximal effect
# Outline: as §1
# [14] = Quantitative High-Throughput drug screen in 47 multiple myeloma cell lines against the NCATS MIPE library collection: KMS21BM_JCRB cell viability assay (AID 1918974); settings: ATP luminescence, 48 h; viability: at 45.8 µM (top of the series) unless noted; note: potency is the fitted concentration of half-maximal effect
# Outline: as §1
# [15] = Quantitative High-Throughput drug screen in 47 multiple myeloma cell lines against the NCATS MIPE library collection: KMS26_JCRB cell viability assay (AID 1918975); note: potency is the fitted concentration of half-maximal effect; nearly all actives have a fitted effect of over 45% in size
# Outline: as §3
# [16] = Quantitative High-Throughput drug screen in 47 multiple myeloma cell lines against the NCATS MIPE library collection: MOLP8_DSMZ cell viability assay (AID 1918977); note: nearly all actives have a fitted effect of over 45% in size; note: potency is the fitted concentration of half-maximal effect
# Outline: as §2
# [17] = Quantitative High-Throughput drug screen in 47 multiple myeloma cell lines against the NCATS MIPE library collection: OCIMY1_PLB cell viability assay (AID 1918979); note: nearly all actives have a fitted effect of over 35% in size; note: potency is the fitted concentration of half-maximal effect
# Outline: as §2
# [18] = Quantitative High-Throughput drug screen in 47 multiple myeloma cell lines against the NCATS MIPE library collection: MMM1_PLB cell viability assay (AID 1918976)
# Outline: as §2
# [19] = Quantitative High-Throughput drug screen in 47 multiple myeloma cell lines against the NCATS MIPE library collection: KMS20_JCRB cell viability assay (AID 1918973); note: nearly all actives have a fitted effect of over 45% in size
# Outline: as §1
SMILES,Potency [1],Potency [2],Potency [3],Potency [4],Potency [5],Potency [6],Potency [7],Potency [8],Potency [9],Potency [10],Potency [11],Potency [12],Potency [13],Potency [14],Potency [15],Potency [16],Potency [17],Potency [18],Potency [19]
CC(C)(Sc1ccc(CCN(CCCCC2CCCCC2)C(=O)NC2CCCCC2)cc1)C(=O)O,18.7 µM (active),inactive,inactive,inactive,4.18 µM (active),23.5 µM (active),16.6 µM (active),8.33 µM (active),inactive,14.8 µM (active),–,–,–,–,–,–,–,–,–
COc1cccc2cc(-c3nc(C4CCC(C(=O)O)CC4)n4ncnc(N)c34)[nH]c12 (centres undefined),1.05 µM (active),5.9 µM (active),–,0.187 µM (active),0.469 µM (active),0.469 µM (active),–,0.469 µM (active),–,4.18 µM (active),0.662 µM (active),0.0743 µM (active),0.166 µM (active),0.469 µM (active),0.662 µM (active),0.418 µM (active),1.05 µM (active),–,–
CC[C@H](Nc1ncnc2nc[nH]c12)c1nc2cccc(F)c2c(=O)n1-c1ccccc1,10.5 µM (active),2.64 µM (active),–,8.33 µM (active),0.118 µM (active),–,–,–,–,4.69 µM (active),11.8 µM (active),18.7 µM (active),–,inactive,13.2 µM (active),23.5 µM (active),16.6 µM (active),18.7 µM (active),–
O=C(Nc1nc2ccccc2n1CCN1CCOCC1)c1cccc([N+](=O)[O-])c1,20.9 µM (active),inactive,7.43 µM (active),–,9.35 µM (active),18.7 µM (active),–,–,–,1.87 µM (active),inactive,–,–,–,29.6 µM (active),–,–,–,–
Oc1ccc(C2CNCCc3c2cc(O)c(O)c3Cl)cc1 (centres undefined),inactive,inactive,–,16.6 µM (active),3.32 µM (active),inactive,inactive,inactive,–,–,5.9 µM (active),inactive,inactive,18.7 µM (active),1.32 µM (active),inactive,inactive,–,inactive
Cc1cc(Nc2nc(N[C@@H](C)c3ncc(F)cn3)ncc2Cl)n[nH]1,18.7 µM (active),3.32 µM (active),–,–,3.32 µM (active),26.4 µM (active),–,20.9 µM (active),–,–,–,–,–,–,26.4 µM (active),–,inactive,–,–
S=C(NCc1ccc2c(c1)OCO2)N1CCN(c2ncnc3c2oc2ccccc23)CC1,–,0.605 µM (active),4.29 µM (active),–,3.82 µM (active),–,–,6.05 µM (active),0.605 µM (active),4.29 µM (active),0.303 µM (active),1.91 µM (active),1.52 µM (active),1.21 µM (active),–,–,42.9 µM (active),1.21 µM (active),–
COCC(=O)NCC=Cc1ccc2ncnc(Nc3ccc(Oc4ccc(C)nc4)c(C)c3)c2c1,23.5 µM (active),–,–,20.9 µM (active),26.4 µM (active),–,–,–,14.8 µM (active),–,6.62 µM (active),–,16.6 µM (active),–,–,–,–,–,–
